# Laboratory results as given in PubChem BioAssay AID624045 (National Center for Advancing Translational Sciences (NCATS), 2012).
# Values without a mark were called inactive. The source made the active and inactive calls. Calls come from the whole dose curve; as a rule, active = well fitted inhibition curve with a large enough effect; inactive = flat fitted curve, though single readings scatter.
# Biological target: Dual specificity tyrosine-phosphorylation-regulated kinase 1A (Homo sapiens) (UniProt Q13627)
# Assay: Reaction Biology data for inhibitors of DYRK1A: Probe SAR
# Conditions: Reaction Biology DYRK1A kinase assay, 10 uM ATP; series mostly up to 10 µM; activity change, negative = inhibition: at the top concentration
# Description: Alternative splicing of pre-mRNAs plays a major role in the regulation of eukaryotic gene expression. Alternative splicing is now thought to be one of the primary reasons for the complexity of higher organisms leading to an average of three protein isoforms per gene. Aberrant splicing can lead to a number of diseases and is known to play a role in rare genetic diseases such as progeria syndrome. Hutchinson-Gilford Progeria Syndrome (HGPS) is a pediatric premature aging disease caused by a spontaneous mutation in the lamin A/C (LMNA) gene due to a single point mutation in the lamin A gene effecting 1 in 4 million people. To identify both specific splicing modulators of the lamin A gene as well as general splicing modulators, a cell-based HTS assay was developed using a minigene reporter system (AIDs, 1459 & 1487). […] This AID summarizes the characterization of lead compounds in Dyrk1a. NIH Molecular Libraries Probe Production Centers Network [MLPCN] NIH Chemical Genomics Center [NCGC] MLPCN Grant: MH084827 Assay Submitter (PI): Tom Misteli
# Compound IC50s were determined at Reaction Biology (http://www.reactionbiology.com) with ten concentration points starting at 10 uM in the assay using a 3-fold dilution series. The control compound staurosporine was also tested in the 10-dose IC50 mode with the same 3-fold serial dilution, again starting at 10 uM. All kinase reactions were performed using 10 uM ATP in the assay. 100% activity was taken from kinase reactions with DMSO alone (the vehicle used for compound stock solutions).
SMILES,Potency,"activity change, negative = inhibition"
c1cncc(CNc2nccc(-c3ccc4c(c3)OCO4)n2)c1,7.1 nM (active),–
Cc1nc(CNc2ncnc3ccc(-c4ccc5c(c4)OCO5)cc23)cs1,33.3 nM (active),–
c1cc(-c2ccc3c(c2)OCO3)nc(Nc2ccc3c(c2)OCO3)n1,24.9 nM (active),–
Clc1ccc(CNc2nccc(-c3ccc4cn[nH]c4c3)n2)cc1Cl,169 nM (active),–
c1cncc(CNc2ccnc(-c3ccc4cn[nH]c4c3)n2)c1,1430 nM (active),–
Clc1ccc(CNc2ccnc(-c3ccc4[nH]ncc4c3)n2)cc1Cl,2350 nM (active),–
Cc1c(-c2ccnc(NCc3cccnc3)n2)sc(=O)n1C,29.3 nM (active),–
O=[N+]([O-])c1cc(Nc2nccc(-c3ccc4c(c3)OCO4)n2)cc(C(F)(F)F)c1,24.1 nM (active),–
Clc1cc(Cl)cc(CNc2ncncc2-c2ccc3c(c2)OCO3)c1,282 nM (active),–
Clc1ccc(CNc2nccc(-c3ccc4c(c3)OCO4)n2)cc1Cl,26.3 nM (active),–
c1cncc(CNc2ccnc(-c3ccc4[nH]ncc4c3)n2)c1,349 nM (active),–
Clc1ccc(Nc2nccc(-c3ccc4c(c3)OCO4)n2)cc1,273 nM (active),–
Cc1nc(CN(C)c2ncnc3ccc(-c4ccc5[nH]ncc5c4)cc23)cs1,64.1 nM (active),–
COc1cccc(-c2ccnc(NCc3ccc(Cl)cc3)n2)c1,6360 nM (active),–
COc1ccc(-c2ccnc(NCc3ccc(Cl)c(Cl)c3)n2)cc1OC,–,-30.6%
Clc1ccc(CNc2nccc(-c3ccc4[nH]ncc4c3)n2)cc1Cl,128 nM (active),–

SMILES,Potency,"activity change, negative = inhibition"
Brc1ccc(CNc2nccc(-c3ccc4c(c3)OCO4)n2)cc1Br,79.3 nM (active),–
Clc1ccc(CNc2nccc(-c3ccc4c(c3)OCCO4)n2)cc1Cl,18.2 nM (active),–
Cc1nc(CN(C)c2ncnc3ccc(-c4ccc5c(c4)OCO5)cc23)cs1,5.2 nM (active),–
c1nc(NCC2CCCO2)c2cc(-c3ccc4c(c3)OCO4)ccc2n1 (configuration not stated),24.3 nM (active),–
Clc1ccc(CNc2ncncc2-c2ccc3c(c2)OCO3)cc1Cl,3450 nM (active),–
COc1cccc(-c2ccnc(NCc3ccc(Cl)c(Cl)c3)n2)c1,4650 nM (active),–
FC(F)(F)c1cccc(Nc2nccc(-c3ccc4c(c3)OCO4)n2)c1,10.4 nM (active),–
COc1ccc(-c2ccnc(NCc3ccc(Cl)cc3)n2)cc1,558 nM (active),–
Cc1c(-c2ccnc(NCc3ccc(Cl)cc3)n2)sc(=O)n1C,62.9 nM (active),–
c1cncc(CNc2nccc(-c3ccc4[nH]ncc4c3)n2)c1,60.8 nM (active),–
Brc1cc(Br)cc(CNc2nccc(-c3ccc4c(c3)OCO4)n2)c1,10.7 nM (active),–
COc1ccc(-c2ccnc(NCc3ccc(Cl)c(Cl)c3)n2)cc1,203 nM (active),–
FC(F)(F)c1cc(Br)cc(Nc2nccc(-c3ccc4c(c3)OCO4)n2)c1,107 nM (active),–
Clc1ccc(CNc2ccnc(-c3ccc4c(c3)OCO4)n2)cc1Cl,–,-22.4%
Clc1ccc(CNc2ncncc2-c2ccc3c(c2)OCO3)cc1,4580 nM (active),–
c1cncc(CNc2ncncc2-c2ccc3c(c2)OCO3)c1,–,-50%
